For nine compounds, growth results are on record in PubChem BioAssay (NCI).

The structures appear in SMILES notation. About 83,000 compounds went through this panel and 20% of them were active in at least one assay; those are over-represented in the sample as a whole.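 96-well plates, one dose, 48 hours. Percent growth reported; active if below 10.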 A number with no mark means an inactive call. Calls of active or inactive are those of the source.

Test systems include SR leukemia; RPMI-8226 leukemia; OVCAR-8 ovarian; OVCAR-5 ovarian; SK-OV-3 ovarian; IGROV1 ovarian; OVCAR-3 ovarian; HS 578T breast; NCI/ADR-RES ovarian; T-47D breast; BT-549 breast; MDA-MB-435 melanoma; SW-620 colon; MCF7 breast; HCT-116 colon; HCC-2998 colon; KM12 colon; OVCAR-4 ovarian.
What all share (assay): NCI-60 one-dose screen, 48 h (100 = growth as untreated, 0 = no growth, -100 = all killed)
Conditions in all cases: 10 µM unless noted

Turning to `COc1ccc(CCN2C(=O)/C(=C/c3nc(CO)cs3)SC2=S)cc1`, the growth in the assay on SR leukemia was 60.4%; in the assay on RPMI-8226 leukemia it was 17.7%; with OVCAR-8 ovarian it was 97.5%; with OVCAR-5 ovarian, 102%; in the assay on SK-OV-3 ovarian it was 97.9%; in the assay on IGROV1 ovarian it was 91.4%. The growth in the assay on OVCAR-3 ovarian was 54.2%; in the assay on HS 578T breast it was 106%; with NCI/ADR-RES ovarian, 95.7%; with T-47D breast, 76.4%; with BT-549 breast it was 97.1%; in the assay on MDA-MB-435 melanoma it was 96%. Further, the growth in the assay with SW-620 colon was 93.7%; in the assay with MCF7 breast it was 16%; with HCT-116 colon it was 59.9%; with HCC-2998 colon it was 107%; in the assay with KM12 colon it was 17.8%.

Consider `CCOC(=O)c1nn(-c2ccccc2)c(=O)c2c(N)c(C#N)c(-c3cccs3)cc12`, for which the growth was 96% in the assay on SR leukemia; 74.4% in the assay with RPMI-8226 leukemia; 54.5% in the assay with OVCAR-8 ovarian; 88.8% in the assay on OVCAR-5 ovarian; 36.7% with OVCAR-4 ovarian; 64% in the assay with IGROV1 ovarian. Besides, the growth is 109% in the assay on OVCAR-3 ovarian; 32.9% in the assay with HS 578T breast; 59.8% with NCI/ADR-RES ovarian; 76.7% in the assay with T-47D breast; 107% in the assay on BT-549 breast; 90.3% with MDA-MB-435 melanoma. For the same compound, the growth is 79.3% in the assay on SW-620 colon; 74.6% in the assay with MCF7 breast; 52.8% in the assay with HCT-116 colon; 78.2% in the assay on HCC-2998 colon; 80.4% in the assay with KM12 colon.

Turning to `COc1ccc(Cn2cc3c(c2-c2cc(OC)c(OC)c(OC)c2)CCCc2cnoc2-3)cc1N`, the growth with SR leukemia was 18%; with RPMI-8226 leukemia, 19.9%; in the assay on OVCAR-8 ovarian, 47.3%; with OVCAR-5 ovarian it was 38.2%; in the assay with OVCAR-4 ovarian it was 80.9%; with OVCAR-3 ovarian it was 7.33% (active). Further, the growth in the assay with HS 578T breast was 13%; in the assay with NCI/ADR-RES ovarian, 15.5%; in the assay on T-47D breast, 51.5%; in the assay with BT-549 breast, 68.2%; in the assay on MDA-MB-435 melanoma, -45.3% (active); in the assay on SW-620 colon, 29.6%. Besides, the growth was 15.2% with MCF7 breast, 24.1% in the assay on HCT-116 colon, 49% in the assay with HCC-2998 colon and 26.1% in the assay on KM12 colon.

Consider `O=C(NNc1nc2cc(F)c(F)cc2n2cccc12)c1ncccn1`, for which the growth in the assay on SR leukemia is 18.7%; with RPMI-8226 leukemia it was 20.8%; in the assay with OVCAR-8 ovarian it was 21.9%; with OVCAR-5 ovarian, 49.6%; in the assay with OVCAR-4 ovarian it was 13.4%; with IGROV1 ovarian, 20.5%. Also, the growth in the assay on OVCAR-3 ovarian is 20.8%; in the assay with HS 578T breast it was 49.1%; with NCI/ADR-RES ovarian, 10.1%; in the assay on T-47D breast, 14.8%; in the assay with BT-549 breast, 36.8%; with MDA-MB-435 melanoma it was 26.1%. Besides, the growth in the assay on SW-620 colon was 26.4%; with MCF7 breast, 16.9%; in the assay with HCT-116 colon, 31.2%; with HCC-2998 colon, 62.4%; in the assay with KM12 colon, 25.6%.

Take `C=CCn1c(SCC(=O)c2ccc(OC)cc2)nnc1-c1ccc(OC)cc1`: the growth in the assay on SR leukemia was 96.1%; with RPMI-8226 leukemia, 98.4%; in the assay on OVCAR-8 ovarian, 99.9%; in the assay with OVCAR-5 ovarian, 96.7%; with OVCAR-4 ovarian it was 98%; in the assay on IGROV1 ovarian, 103%. The growth was 103% in the assay with HS 578T breast; 94.9% in the assay on NCI/ADR-RES ovarian; 95.9% in the assay with BT-549 breast; 97.8% with MDA-MB-435 melanoma; 106% with SW-620 colon; 96% with MCF7 breast. In addition, the growth with HCT-116 colon was 96.1%; in the assay with HCC-2998 colon, 109%; with KM12 colon, 97.7%.

On to `C=CCn1c(SCC(=O)Nc2ccc(OC)cc2)nnc1-c1ccc(Cl)cc1`, for which the growth in the assay with SR leukemia was 74.3%; in the assay on RPMI-8226 leukemia, 105%; in the assay on OVCAR-8 ovarian, 98%; with OVCAR-5 ovarian, 93.9%; in the assay on OVCAR-4 ovarian it was 99.7%; in the assay with IGROV1 ovarian, 89.8%. Further, the growth in the assay with HS 578T breast is 92.2%; in the assay with NCI/ADR-RES ovarian it was 83.6%; in the assay with T-47D breast, 95.5%; in the assay with BT-549 breast it was 106%; in the assay with MDA-MB-435 melanoma it was 90.1%; in the assay with SW-620 colon, 99.1%. Besides, the growth in the assay with MCF7 breast was 94.9%; in the assay with HCT-116 colon, 91.2%; in the assay with HCC-2998 colon it was 99.6%; in the assay on KM12 colon, 92.4%.

With `COc1ccc(OC)c(NC2=C(Cl)C(=O)C(C)=C(C)C2=O)c1`, the growth with SR leukemia is 96.5%; in the assay on RPMI-8226 leukemia, 65.9%; with OVCAR-8 ovarian it was 95.6%; with OVCAR-5 ovarian it was 109%; with OVCAR-4 ovarian it was 55.5%; in the assay with IGROV1 ovarian, 89.6%. Besides, the growth in the assay with OVCAR-3 ovarian was 92.3%; in the assay on HS 578T breast, 92.8%; in the assay with NCI/ADR-RES ovarian it was 96.8%; with T-47D breast it was -5.07% (active); with BT-549 breast it was 102%; with MDA-MB-435 melanoma, 106%. The growth in the assay with SW-620 colon is 98.8%; in the assay with MCF7 breast, 80.5%; with HCT-116 colon, 57.6%; in the assay with HCC-2998 colon it was 108%; in the assay on KM12 colon it was 93.8%.

For `Cc1ccc(/C=C/CC(=O)Nc2ccc(C(=O)Nc3ccc(F)cc3N)cc2)cn1`, the growth in the assay on SR leukemia is 46.1%; with RPMI-8226 leukemia, 19.8%; in the assay on OVCAR-8 ovarian it was 48.4%; in the assay with OVCAR-5 ovarian it was 55.7%; in the assay on OVCAR-4 ovarian, 62.1%; with IGROV1 ovarian, 65.5%. The growth in the assay with OVCAR-3 ovarian was 79.5%; with HS 578T breast it was 56.7%; with NCI/ADR-RES ovarian it was 90%; with BT-549 breast, 73%; in the assay with MDA-MB-435 melanoma, 47.2%; in the assay on SW-620 colon it was 46.3%. For the same compound, the growth in the assay on MCF7 breast was 39.6%; in the assay on HCT-116 colon, 39%; in the assay on KM12 colon it was 75.2%.

For the compound `Nc1nc(-c2cccc([N+](=O)[O-])c2)c(N=Nc2ccccc2[N+](=O)[O-])s1`, the growth was 48.5% with SR leukemia; 36.4% in the assay on RPMI-8226 leukemia; 8.47% (active) in the assay with OVCAR-8 ovarian; 43.5% with OVCAR-5 ovarian; -2.02% (active) with OVCAR-4 ovarian; 1.09% (active) in the assay with IGROV1 ovarian. The growth with HS 578T breast is 6.64% (active); in the assay on NCI/ADR-RES ovarian, 16.8%; in the assay with T-47D breast it was 42.3%; in the assay on BT-549 breast, 34.4%; in the assay with MDA-MB-435 melanoma, 67.7%; with SW-620 colon, 6.99% (active). In addition, the growth in the assay with MCF7 breast was 82.2%; with HCT-116 colon it was -13.8% (active); in the assay with HCC-2998 colon, 84.9%; in the assay with KM12 colon, 54.2%.
